NALP1 inh – blocks the NALP1 inflammasome reconstituted in yeast. S. cerevisiae NALP1/ASC/caspase-1 growth, X-gal OD620, 72 h. inhibition, % at 10 µM. actives 0.61% (n = 280,000). AID 2071; in the data active = inhibition mostly above about 24%, no sharp cut-off; inactive = mostly below about 32%
NLRP3 yeast inh – inhibitors of NALP3 inflammasome in yeast; Yeast reconstituted NLRP3/ASC/caspase-1, beta-gal luminescence, 24 h; inhibition, % at 10 µM; actives 0.39% (n = 330,000); AID 2825;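 active = inhibition of 50% or more; inactive = inhibition below 50%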;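 note: plate controls were induced DMSO wells for no effect and uninduced yeast grown without galactose for full effect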
TIM10 inh – growth inhibitors of TIM10 yeast strain | S. cerevisiae TIM10 strain growth, BacTiter-Glo luminescence, 24 h | inhibition, % at 10 µM | actives 1.4% (n = 330,000) | AID 463195;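 active = inhibition of 40% or more at the single tested concentration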;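 note: wild-type TIM10 isogenic control strain grown at permissive 25 °C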
tim10-1 inh – growth inhibitors of tim10-1 mutant yeast. S. cerevisiae tim10-1 ts strain growth, BacTiter-Glo, 24 h. AID 463190. actives 2.2% (n = 330,000). inhibition, % at 20 µM;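 active = inhibition of at least 40%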;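 note: mutant grown at 25 °C; 0% = DMSO wells with yeast and 100% = wells holding no yeast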
tim23-1 inh – inhibits growth of tim23-1 mutant yeast; inhibition, % at 20 µM; actives 1.3% (n = 330,000); AID 463212; S. cerevisiae tim23-1 growth, BacTiter-Glo luminescence, 24 h;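 active = growth inhibition of the mutant yeast at or above 50%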;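 note: temperature-sensitive mutant grown at 25 °C; plate controls were DMSO-treated mutant yeast for no effect and medium wells lacking yeast for full effect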
tim10-1 conf – tim10-1 yeast growth inhibition, confirmed; shares compounds with tim10-1 inh; S. cerevisiae tim10-1 ts strain growth, BacTiter-Glo, 24 h; inhibition, % at 20 µM; actives 56% (n = 7,400);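 active = inhibition of yeast growth at or above a set limit in either of two repeat tests at 20 µM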;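 note: tim10-1 mutant grown at permissive 25 °C to find synthetic lethal compounds; 0% = DMSO yeast wells and 100% = medium wells without yeast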
TIM10 conf – TIM10 yeast growth inhibition, confirmed; AID 463215; inhibition, % at 10 µM; actives 63% (n = 4,600); shares compounds with TIM10 inh; S. cerevisiae tim10 strain growth, BacTiter-Glo luminescence, 24 h;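 active = inhibition of yeast growth at or above a set limit in either of two replicates at 10 µM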;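 note: this counterscreen used the strain with wild-type TIM10; 0% = yeast with DMSO and 100% = medium wells lacking yeast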
tim23-1 confirm – confirmation of tim23-1 mutant yeast growth inhibitors | shares compounds with tim23-1 inh | AID 463218 | S. cerevisiae tim23-1 growth, BacTiter-Glo luminescence, 24 h | actives 83% (n = 4,400) | inhibition, % at 20 µM;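 active = inhibition above about 39% in either of two replicate wells at 20 µM, limit read from the data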;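 note: temperature-sensitive tim23-1 mutant grown at 25 °C; 0% = DMSO wells with yeast and 100% = medium wells without yeast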
Active calls of the source: *; / = no result shown. An excerpt weighted towards active compounds, which were near 4.1% of everything screened.

SMILES	NALP1 inh	NLRP3 yeast inh	TIM10 inh	tim10-1 inh	tim23-1 inh	tim10-1 conf	TIM10 conf	tim23-1 confirm
CCc1c(C)nc(Nc2nc(C)c3cc(OC)ccc3n2)[nH]c1=O	-22.9	11.2	45.6*	41.7*	53.1*	31.3*	-8.9	52.1*
CC(C)CN1C(=O)/C(=C(/C#N)C(=O)NC2CCCCC2)c2ccccc21	-0.4	-2.8	79.1*	72.0*	64.0*	71.2*	78.9*	50.1*
Cc1ccc(CNC(=O)C2CCCN(c3nc4ccccc4o3)C2)cc1 (stereo unspecified)	30.4	20.7	-8.6	0.6	-6.6	/	/	/
COc1ccc(NCC(=O)N/N=C/C2CCCCC2)cc1	-8.1	7.0	-12.8	-6.2	0.4	/	/	/
CCOC(=O)c1cnn(-c2nc(-c3cccc(F)c3)cs2)c1C(F)(F)F	-5.9	20.0	20.3	28.7	25.1	/	/	/
CCOC(=O)Nc1ccc(C(=O)c2ccncc2)cc1	23.1	14.1	22.4	29.2	25.6	/	/	/
Cc1ccccc1Oc1nc(-c2ccccn2)nc2ccccc12	9.1	37.0	42.7*	48.2*	55.8*	27.5	35.8*	48.8*
O=c1oc2ccc(Cl)cc2cc1-c1nnc(Nc2cccc(C(F)(F)F)c2)s1	36.7	9.5	4.9	8.6	13.8	/	/	/
O=C(O)CN1C(=O)/C(=C\c2cc(Br)ccc2OCc2ccccc2Cl)SC1=S	-7.3	6.2	24.7	16.7	33.4	/	/	/
COc1cccc(CNC(=O)c2cc(S(=O)(=O)N3CCCC3)cn2C)c1	17.6	-2.3	7.1	3.3	0.8	/	/	/
Cc1ccc(C(=O)Nc2ccc(NC(=O)c3cccs3)cc2)cc1[N+](=O)[O-]	-14.4	3.8	-11.3	7.9	-17.6	/	/	/
Fc1ccc(C2Nc3cccc4cccc(c34)N2)cc1	12.1	-2.7	31.5	44.6*	56.7*	29.9	/	50.9*
COc1ccc(C(=O)NC2CCN(CC(=O)Nc3cccc(OC)c3)CC2)cc1	6.1	11.5	-5.9	-6.8	-6.1	/	/	/
COc1ccc2sc3ccccc3c(=O)c2c1	17.3	24.0	25.8	8.7	32.8	/	/	/
NC(=S)N/N=C/c1coc2ccc(Cl)cc2c1=O	7.7	15.5	22.1	54.5*	81.7*	16.5	/	80.2*
Cc1cccc(NC(c2ccc(C)s2)c2ccc3ccc(C)nc3c2O)n1 (stereo unspecified)	41.8	3.7	34.2	93.1*	57.2*	86.4*	/	45.0*
Cc1csc(NC(=O)c2cc3c(s2)CCCCC3)n1	11.9	-8.3	41.7*	46.0*	57.1*	38.7*	36.8*	49.2*
COc1cc(C(=O)N/N=C/c2coc3ccc(Cl)cc3c2=O)ccc1O	15.4	11.7	34.7	52.0*	80.8*	7.9	/	48.6*
CC(C)Cc1nc2oc3c(N4CCN(CCO)CC4)ncnc3c2c2c1CCCC2	11.4	4.1	43.6*	51.9*	33.3	37.0*	20.5	/
O=C(CSc1nnc(-c2cccs2)n1-c1cccc(Cl)c1)c1cccc2c1OCCO2	2.1	-1.4	16.5	13.0	-14.0	/	/	/
COc1ccccc1N1CCN(C(=O)c2ccc3c(Cl)c4c(nc3c2)CCCC4)CC1	42.2	9.5	30.7	53.4*	55.6*	36.0*	/	57.2*
COc1ccc(/C=C/C(=O)c2cc(F)ccc2OC(=O)c2ccccc2)cc1OC	/	13.9	47.9*	51.6*	48.4	48.3*	2.9	/
Cc1ccc(O)c(NC(=O)c2onc(C)c2Cl)c1	-4.0	23.4	11.5	-39.3	19.1	/	/	/
O=C(COc1ccccc1[N+](=O)[O-])NCCCN1CCCC1=O	/	9.9	2.8	-5.4	7.1	/	/	/
O=Cc1ccc(O)c2ncccc12	82.2*	35.5	54.4*	43.7*	70.5*	8.1	75.1*	72.0*

Screening results: PubChem BioAssay, Sanford-Burnham Center for Chemical Genomics
